Source: PubChem BioAssay (NCI)
Compounds without any hit were thinned out: in the full panel of roughly 83,000, 20% have a hit.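 96-well plates, one dose, 48 hours. Percent growth reported; active if below 10.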 A number with no mark means an inactive call. Activity calls are given as the source filed them.

Legend:
Experiment in all cases: NCI-60 one-dose screen, 48 h (100 = growth as untreated, 0 = no growth, -100 = all killed)
SR leukemia = details: 10 µM unless noted
RPMI-8226 leukemia = details: 10 µM unless noted
OVCAR-8 ovarian = details: 10 µM unless noted
OVCAR-5 ovarian = details: 10 µM unless noted
OVCAR-4 ovarian = details: 10 µM unless noted
SK-OV-3 ovarian = details: 10 µM unless noted
IGROV1 ovarian = details: 10 µM unless noted
OVCAR-3 ovarian = details: 10 µM unless noted
HS 578T breast = details: 10 µM
NCI/ADR-RES ovarian = details: 10 µM unless noted
BT-549 breast = details: 10 µM unless noted
MDA-MB-435 melanoma = details: 10 µM unless noted
SW-620 colon = details: 10 µM unless noted
MCF7 breast = details: 10 µM unless noted
HCT-116 colon = details: 10 µM unless noted
HCC-2998 colon = details: 10 µM
KM12 colon = details: 10 µM unless noted
T-47D breast = details: 10 µM unless noted

| SMILES | growth (SR leukemia) | growth (RPMI-8226 leukemia) | growth (OVCAR-8 ovarian) | growth (OVCAR-5 ovarian) | growth (OVCAR-4 ovarian) | growth (SK-OV-3 ovarian) | growth (IGROV1 ovarian) | growth (OVCAR-3 ovarian) | growth (HS 578T breast) | growth (NCI/ADR-RES ovarian) | growth (BT-549 breast) | growth (MDA-MB-435 melanoma) | growth (SW-620 colon) | growth (MCF7 breast) | growth (HCT-116 colon) | growth (HCC-2998 colon) | growth (KM12 colon) | growth (T-47D breast) |
| --- | --- | --- | --- | --- | --- | --- | --- | --- | --- | --- | --- | --- | --- | --- | --- | --- | --- | --- |
| Clc1ccc(Nc2nccc(Nc3ccc4[nH]ncc4c3)n2)cc1 | 2.66% (active) | 18.3% | 22.1% | 64.9% | 49.3% | 88.4% | 46.9% | 52.1% | 61.5% | 38.9% | 53% | 55.8% | 33% | 25% | 39.4% | 94.3% | 9.06% (active) | – |
| CC(C)OP(=O)(CCC(=O)c1c[nH]c2ccccc12)OC(C)C | 100% | 73.5% | 91.8% | 107% | 105% | 89% | 106% | 106% | 86.6% | 103% | – | – | 105% | 100% | 113% | 97.3% | 99.9% | 89.5% |
| COc1cnc2c(c1)C(=O)c1c-2n(CCCN2CCC(N)CC2)c(=O)c2cc([N+](=O)[O-])ccc12 | 2.78% (active) | 39.6% | 42.4% | 119% | 60.4% | 30.4% | 56% | 79.7% | 81.4% | 76% | – | 85.9% | 37.2% | 25.3% | 36.4% | 69.3% | 44.6% | 46.6% |
| Cc1ccc(-[n+]2c3cc(N)c(C)cc3nc3cc(C)c(Nc4ccccc4)cc32)cc1 | -39.1% (active) | -36.5% (active) | -6.17% (active) | -61.3% (active) | -38.7% (active) | -90.4% (active) | -59.5% (active) | -97.4% (active) | 18.8% | -21.8% (active) | – | -73.6% (active) | -71.8% (active) | -81.8% (active) | -100% (active) | -98% (active) | -92.7% (active) | – |
| O=[N+]([O-])c1cc(Br)cc2c1[nH]c1ccc(Br)cc12 | 77.2% | 78.2% | 57.7% | 80.4% | -26.5% (active) | 34.5% | 36.6% | 43.3% | 65.4% | 70.4% | – | 86.4% | 67% | 45.8% | 36.6% | 94.3% | 71.4% | 42.9% |
| Cc1cccc(NC(=O)[C@@H]2c3ccccc3C(=O)N(c3ccc(Cl)cc3)[C@H]2c2ccc(Cl)cc2)n1 | 34.5% | 24.5% | 51.2% | 78.7% | 45.1% | 55.1% | 73.5% | 61.8% | 72.4% | 47.8% | – | 46.6% | 40.6% | 40.9% | 26.2% | 50.6% | 34.5% | – |
| COc1ccc(-c2nocc2-c2cc(OC)c(OC)c(OC)c2)cc1 | 23.6% | 30.7% | 28.4% | 51% | 45.7% | 22.5% | 46.6% | -10.9% (active) | 27.4% | – | 48.5% | -54.4% (active) | 21.4% | 24.3% | 6.36% (active) | 13.4% | 12.4% | 39.6% |
| COC(=O)CCCNc1c(-c2c(O)c(O)cc3c(O)c(-c4c(C)cc5c(-c6nc7ccccn7c6NCCCC(=O)OC)c(O)c(O)cc5c4O)c(C)cc23)nc2ccccn12 | 24.3% | 22.5% | 51.4% | 119% | 98.6% | 50.5% | 34.8% | 64.6% | 34.5% | 100% | 16% | 20.7% | 60.1% | 18.2% | 7.23% (active) | 71.6% | 31.8% | – |
| CNC(=O)c1cc(Oc2cccc3nc(Nc4ccc(Oc5ccccc5)cc4)ccc23)ccn1 | 30.2% | 47.9% | 75.8% | 83.4% | 52.1% | 87.1% | 92.4% | 72.7% | 81.9% | 72.6% | – | 66.1% | 87.8% | 43.2% | 48% | 94% | 67.8% | 43.3% |
